# “And” between values parts separate entries of the source, which are not always exact repeats. Equal entries are not always repeated. Compounds without any hit were thinned out: in the full panel of roughly 83,000, 20% have a hit.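 Plates (96-well) were seeded with cells, treated with compound at one concentration, and incubated for 48 hours before percent growth was determined.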 The source made the active and inactive calls. Rule for the calls: active = growth percent below 10; inactive = the rest.
# Experiments:
# Test in all cases: NCI-60 one-dose screen, 48 h (100 = growth as untreated, 0 = no growth, -100 = all killed)
# Conditions in all cases: 10 µM unless noted
# HCT-15 colon = tested on: HCT-15 colon
# HT29 colon = tested on: HT29 colon
# SNB-75 CNS = tested on: SNB-75 CNS
# SNB-19 CNS = tested on: SNB-19 CNS
# U251 CNS = tested on: U251 CNS
# PC-3 prostate = tested on: PC-3 prostate
# SK-MEL-5 melanoma = tested on: SK-MEL-5 melanoma
# UACC-62 melanoma = tested on: UACC-62 melanoma
# LOX IMVI melanoma = tested on: LOX IMVI melanoma
# SK-MEL-28 melanoma = tested on: SK-MEL-28 melanoma
# SN12C renal = tested on: SN12C renal
# UO-31 renal = tested on: UO-31 renal
# TK-10 renal = tested on: TK-10 renal
# ACHN renal = tested on: ACHN renal
# CAKI-1 renal = tested on: CAKI-1 renal
# A498 renal = tested on: A498 renal
# HL-60(TB) leukemia = tested on: HL-60(TB) leukemia
# CCRF-CEM leukemia = tested on: CCRF-CEM leukemia
# EKVX NSCLC = tested on: EKVX NSCLC
# SK-MEL-2 melanoma = tested on: SK-MEL-2 melanoma
Structure (SMILES),growth (HCT-15 colon),growth (HT29 colon),growth (SNB-75 CNS),growth (SNB-19 CNS),growth (U251 CNS),growth (PC-3 prostate),growth (SK-MEL-5 melanoma),growth (UACC-62 melanoma),growth (LOX IMVI melanoma),growth (SK-MEL-28 melanoma),growth (SN12C renal),growth (UO-31 renal),growth (TK-10 renal),growth (ACHN renal),growth (CAKI-1 renal),growth (A498 renal),growth (HL-60(TB) leukemia),growth (CCRF-CEM leukemia),growth (EKVX NSCLC),growth (SK-MEL-2 melanoma)
O=C(NC(Cl)=C(Cl)Cl)P(=O)(c1ccccc1)c1ccccc1,105% (inactive),112% (inactive),92.3% (inactive),96.1% (inactive),95.5% (inactive),103% (inactive),98.5% (inactive),102% (inactive),101% (inactive),99.6% (inactive),107% (inactive),95.8% (inactive),118% (inactive),112% (inactive),85.7% (inactive),102% (inactive),110% (inactive),98.6% (inactive),–,–
O=C1CCCCC1CN1CCCCC1 (stereo not drawn),99.9% (inactive),85.3% (inactive),109% (inactive),108% (inactive),100% (inactive),97.8% (inactive),104% (inactive),99.4% (inactive),95.4% (inactive),106% (inactive),99.9% (inactive),88.7% (inactive),90.4% (inactive),102% (inactive),102% (inactive),96.6% (inactive),93.4% (inactive),98.7% (inactive),104% (inactive),–
Nc1ccc2c(c1)Cc1cc(N)ccc1-2,85.3% (inactive),98.8% (inactive),74% (inactive),103% (inactive),94.9% (inactive),84.9% (inactive),95.8% (inactive),96% (inactive),105% (inactive),92.6% (inactive),–,62.6% (inactive),106% (inactive),97% (inactive),86.4% (inactive),84.9% (inactive),100% (inactive),60.1% (inactive),61.2% (inactive),89.9% (inactive)
O=[N+]([O-])c1cc(Br)c(O)c(Br)c1,100% (inactive),95.6% (inactive),102% (inactive),102% (inactive),99.8% (inactive),96.7% (inactive),98% (inactive),105% (inactive),101% (inactive),120% (inactive),106% (inactive),87.5% (inactive),100% (inactive),118% (inactive),108% (inactive),70.1% (inactive),119% (inactive),100% (inactive),–,108% (inactive)
CCCCCCCCCCCCCCCCCCn1cc[n+](C)c1,3.3% (active) and -54.8% (active),-42.1% (active) and -36.8% (active),-74.4% (active) and -55.1% (active),-47.5% (active) and -68% (active),-0.673% (active) and -63.9% (active),-7.74% (active) and -8.63% (active),-81.1% (active) and -74.1% (active),-70.9% (active) and -82.1% (active),0.132% (active) and -52.2% (active),-49.4% (active) and -52.8% (active),–,-61.4% (active) and -66.1% (active),-70.2% (active) and -72.4% (active),-12.4% (active) and -43.5% (active),-67.3% (active) and -78.6% (active),-50.9% (active) and -44.9% (active),–,34% (inactive) and 67.8% (inactive),–,-61.3% (active) and -51.7% (active)
C[C@]12C[C@H](c3ccoc3)OC(=O)[C@H]1CC[C@@]1(C)[C@@H]2[C@H]2C=C[C@]1(O)C(=O)O2,101% (inactive),82.3% (inactive),78.3% (inactive),102% (inactive),97.8% (inactive),74.8% (inactive),106% (inactive),92.5% (inactive),106% (inactive),109% (inactive),–,88% (inactive),88.6% (inactive),108% (inactive),81.9% (inactive),105% (inactive),73.5% (inactive),96% (inactive),95.4% (inactive),94.9% (inactive)
C[C@]12CC[C@H](O)C[C@@H]1CC[C@@H]1[C@@H]2CC[C@]2(C)OC(=O)CC[C@@H]12,95.2% (inactive),79.6% (inactive),85.8% (inactive),96.6% (inactive),86.9% (inactive),92.5% (inactive),101% (inactive),93.5% (inactive),97.9% (inactive),105% (inactive),–,83.1% (inactive),–,107% (inactive),92.8% (inactive),109% (inactive),94.4% (inactive),114% (inactive),89% (inactive),108% (inactive)
CN(C)c1ccc(N)cc1,106% (inactive) and 83.6% (inactive),102% (inactive) and 37.4% (inactive),83.4% (inactive) and 62.8% (inactive),99.5% (inactive) and 47.8% (inactive),98.2% (inactive) and 17.5% (inactive),81.3% (inactive) and 50.8% (inactive),96.4% (inactive) and 44.5% (inactive),89% (inactive) and 43.3% (inactive),94.2% (inactive) and 27.2% (inactive),115% (inactive) and 73.2% (inactive),–,75% (inactive),117% (inactive) and 26.5% (inactive),–,78.2% (inactive),108% (inactive) and 62.7% (inactive),95.1% (inactive) and 38.5% (inactive),87.5% (inactive) and 36% (inactive),96.2% (inactive) and 32.4% (inactive),94.2% (inactive) and 71.7% (inactive)
O=NN(c1ccccc1)c1ccccc1,103% (inactive),119% (inactive),101% (inactive),106% (inactive),99.2% (inactive),98% (inactive),98.6% (inactive),95.4% (inactive),100% (inactive),114% (inactive),98.1% (inactive),96% (inactive),103% (inactive),118% (inactive),102% (inactive),101% (inactive),–,98.9% (inactive),–,105% (inactive)
ClCc1ccc(Cl)c(Cl)c1,98.6% (inactive),109% (inactive),104% (inactive),96.6% (inactive),100% (inactive),91.9% (inactive),92.2% (inactive),97.9% (inactive),104% (inactive),111% (inactive),97.9% (inactive),91.2% (inactive),–,96.8% (inactive),109% (inactive),95.5% (inactive),105% (inactive),96.3% (inactive),–,–
C/C(=N/OC(=O)N(C)C)c1ccc(Cl)c(Cl)c1,107% (inactive),95.2% (inactive),116% (inactive),99.4% (inactive),105% (inactive),93.7% (inactive),99.3% (inactive),97.8% (inactive),99.2% (inactive),105% (inactive),–,94.7% (inactive),101% (inactive),–,102% (inactive),99.6% (inactive),112% (inactive),98.2% (inactive),123% (inactive),111% (inactive)
CCC(Br)(CC)C(=O)NC(N)=O,103% (inactive),108% (inactive),86.1% (inactive),104% (inactive),105% (inactive),91.4% (inactive),99.2% (inactive),100% (inactive),102% (inactive),109% (inactive),103% (inactive),93.2% (inactive),–,–,98.2% (inactive),104% (inactive),99.6% (inactive),102% (inactive),107% (inactive),109% (inactive)
COC(=O)C1=CO[C@@H](C)[C@@H]2CN3CCc4c([nH]c5cc(OC)ccc45)[C@@H]3C[C@H]12,97.6% (inactive),103% (inactive),76.9% (inactive),95.2% (inactive),103% (inactive),93.9% (inactive),98.2% (inactive),78.3% (inactive),94.6% (inactive),114% (inactive),87.8% (inactive),–,101% (inactive),–,89.8% (inactive),68.6% (inactive),–,106% (inactive),97.5% (inactive),100% (inactive)
Clc1ccc(COC(Cn2ccnc2)c2ccc(Cl)cc2Cl)c(Cl)c1 (stereo not drawn),41.9% (inactive) and 46.2% (inactive),23.4% (inactive) and 31% (inactive),78.6% (inactive) and 90.2% (inactive),83.4% (inactive) and 83.8% (inactive),45.5% (inactive) and 69.4% (inactive),40.9% (inactive) and 39.3% (inactive),39% (inactive) and 3.49% (active),41.5% (inactive) and 52.1% (inactive),34% (inactive) and 47.6% (inactive),81.5% (inactive),–,25.8% (inactive) and 35.5% (inactive),62.1% (inactive) and 73.5% (inactive),–,29.6% (inactive) and 53.7% (inactive),46.1% (inactive),-0.421% (active) and 18.6% (inactive),51% (inactive) and 53.5% (inactive),48.6% (inactive) and 59.2% (inactive),69.7% (inactive) and 87% (inactive)

# From PubChem BioAssay (NCI)
